Test systems include HCT-15 colon; HT29 colon; SNB-75 CNS; U251 CNS; PC-3 prostate; SK-MEL-5 melanoma; UACC-62 melanoma; LOX IMVI melanoma; SK-MEL-28 melanoma; SNB-19 CNS.
Holding throughout (test): NCI-60 one-dose screen, 48 h (100 = growth as untreated, 0 = no growth, -100 = all killed)
Holding throughout (conditions): 10 µM unless noted

About 83,000 compounds went through this panel and 20% of them were active in at least one assay; those are over-represented in the sample as a whole.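 Treatment: one concentration, 48 hours, 96-well format. Scoring: percent growth, with anything below 10 considered active.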 Unmarked numbers belong to inactive results. The source made the active and inactive calls.

`COC(=O)Nc1ccc(-c2nc(-c3cccc(OC)c3)c(-c3ccnc(Br)c3)[nH]2)cc1`: the growth in the test with HCT-15 colon is 17.8%; with HT29 colon, 50.5%; in the test on SNB-75 CNS, 37.5%; with U251 CNS, 51.5%; with PC-3 prostate, 34%; with SK-MEL-5 melanoma it was 50.2%. Also, the growth with UACC-62 melanoma is 47.2%; in the test on LOX IMVI melanoma, 23.6%; in the test with SK-MEL-28 melanoma, 62.3%.

In the case of `Cc1ncc(C(=O)Nc2ccc(CN3CCN(C)CC3)c(C(F)(F)F)c2)cc1C#Cc1ccc(N)nc1`, the growth is 6.59% (active) in the test on HCT-15 colon; 18.1% in the test with HT29 colon; -57.3% (active) in the test with SNB-75 CNS; 26.9% with SNB-19 CNS; 10.9% in the test with PC-3 prostate; -100% (active) with SK-MEL-5 melanoma. In addition, the growth in the test with UACC-62 melanoma is -70.2% (active); with LOX IMVI melanoma, -94.9% (active); with SK-MEL-28 melanoma, -46.2% (active).

As for `CNC(=O)c1cc(-n2ccc3cc(NC(=O)c4ccc(N5CCOCC5)c(C(F)(F)F)c4)ccc32)ccn1`, the growth is 43.2% with HCT-15 colon; 25.1% with HT29 colon; 85.9% in the test with SNB-75 CNS; 81.1% in the test with SNB-19 CNS; 18% in the test on PC-3 prostate; 24.6% with SK-MEL-5 melanoma. Also, the growth was 38.7% in the test on UACC-62 melanoma and 82.2% with SK-MEL-28 melanoma.

Turning to `NS(=O)(=O)c1ccc(-n2nc(C(=O)N/N=C\c3ccc(F)cc3)cc2-c2ccc(Br)cc2)cc1`, the growth in the test with HCT-15 colon was 54.3%; in the test on HT29 colon, 66.4%; in the test with SNB-75 CNS, 37.4%; in the test on U251 CNS, 89%; in the test with PC-3 prostate it was 72.2%; with SK-MEL-5 melanoma it was 87.2%. The growth with UACC-62 melanoma was 64.4%; in the test on LOX IMVI melanoma it was 74.9%; in the test with SK-MEL-28 melanoma it was 77.8%.

As for `COc1cc(/C=C/c2c(C(C)=O)c(C)nc3ccccc23)cc(OC)c1OC`, the growth in the test on HCT-15 colon is 25.4%; in the test with HT29 colon it was 17.6%; in the test on SNB-75 CNS it was -34.5% (active); in the test on SNB-19 CNS it was 39.4%; in the test on PC-3 prostate, 32.5%; in the test with SK-MEL-5 melanoma it was 31.4%. In addition, the growth is 38.9% in the test on LOX IMVI melanoma and 53.9% with SK-MEL-28 melanoma.

As for `C/C(=C\C(=O)c1ccc(Cl)cc1)c1ccc(Cl)cc1`, the growth was 44.6% in the test with HCT-15 colon; 109% in the test on HT29 colon; 92.8% with SNB-75 CNS; 100% with U251 CNS; 87.8% in the test with PC-3 prostate; 94.1% in the test on SK-MEL-5 melanoma. The results for the growth in the test with UACC-62 melanoma, in the test with LOX IMVI melanoma and with SK-MEL-28 melanoma were 92.8%, 100% and 111%, respectively.

In the case of `COc1ccc(S(=O)(=O)n2c3ccccc3n3ncc(-c4nnc(C)o4)c23)cc1`, the growth in the test on HCT-15 colon is 20.3%; in the test with HT29 colon it was 11.2%; in the test on SNB-75 CNS it was 14.1%; with SNB-19 CNS, 23%; in the test on PC-3 prostate, 36.5%; with SK-MEL-5 melanoma it was 21.3%. Besides, the growth with LOX IMVI melanoma is 36.8%; in the test with SK-MEL-28 melanoma, 65.3%.

As to `Cc1ccc(S(=O)(=O)Oc2ccc(NC(=O)c3ccc(Cl)cc3)cc2)cc1`, the growth is 88.8% with HCT-15 colon; 94.9% in the test on HT29 colon; 98.7% in the test on SNB-75 CNS; 97.1% with U251 CNS; 93.2% in the test with PC-3 prostate; 99.9% with SK-MEL-5 melanoma. The growth in the test with UACC-62 melanoma is 95.8%; in the test with LOX IMVI melanoma, 95.1%; in the test with SK-MEL-28 melanoma it was 108%.

On to `O=C(CCOCCNC(=O)COc1ccc2c(c1)OCC(c1ccc(F)cc1)C2=O)NCCCC(O)(P(=O)(O)O)P(=O)(O)O` (configuration not stated), for which the growth in the test on HCT-15 colon was 98.9%; in the test with HT29 colon it was 104%; with SNB-75 CNS, 89.6%; with SNB-19 CNS, 99.6%; with PC-3 prostate, 102%; in the test on SK-MEL-5 melanoma, 101%. The growth in the test on UACC-62 melanoma was 105%; in the test on LOX IMVI melanoma, 97.8%; in the test with SK-MEL-28 melanoma it was 108%.

On to `CCCCn1c(=O)c(-c2cc(-c3ccc(Cl)cc3)nc(-c3ccc(Cl)cc3)c2)cc2cc(Cl)ccc21`, for which the growth in the test on HCT-15 colon is 97.8%; in the test on HT29 colon it was 101%; in the test on SNB-75 CNS it was 95.4%; in the test with U251 CNS, 105%; with PC-3 prostate, 98.4%; in the test with SK-MEL-5 melanoma, 107%. Also, the growth in the test with UACC-62 melanoma is 88.5%; in the test on LOX IMVI melanoma, 99.9%; in the test on SK-MEL-28 melanoma, 104%.

In the case of `CC(=O)OC[C@H]1OC(Sc2sc(C(=O)c3ccc(C)cc3)c(N)c2-c2nc3ccccc3s2)[C@H](OC(C)=O)[C@@H](OC(C)=O)[C@@H]1OC(C)=O` (some centres not stated), the growth is 59.5% with HCT-15 colon; 69% with HT29 colon; 25.4% with SNB-75 CNS; 59.5% in the test on U251 CNS; 63.2% in the test with PC-3 prostate; 45.5% in the test on SK-MEL-5 melanoma. For the same compound, the growth is 55.8% in the test with UACC-62 melanoma, 54.5% in the test with LOX IMVI melanoma and 76.4% in the test with SK-MEL-28 melanoma.

Take `C=CCNc1ccc2c3c(cccc13)C(=O)N(N1C(=O)c3cccc4cccc(c34)C1=O)C2=O`: the growth in the test on HCT-15 colon is 102%; in the test on HT29 colon it was 103%; in the test with SNB-75 CNS, 90.4%; with U251 CNS, 95.4%; with PC-3 prostate, 106%; in the test with UACC-62 melanoma it was 95.7%. Moreover, the growth with LOX IMVI melanoma was 90.8%; in the test with SK-MEL-28 melanoma, 108%.

In the case of `COc1cc(C2CC(c3cccc(Br)c3)=NN2C(C)=O)cc(OC)c1OC` (configuration not stated), the growth in the test with HCT-15 colon was 13.4%; in the test on HT29 colon it was 13.8%; in the test on SNB-75 CNS, 12%; with U251 CNS, 12.2%; in the test on PC-3 prostate, 37.1%; in the test with SK-MEL-5 melanoma it was 23%. The values for the growth in the test with UACC-62 melanoma, in the test on LOX IMVI melanoma and with SK-MEL-28 melanoma were 14.8%, 50.1% and 70.2%, respectively.

With `CNC(=O)c1[nH]cc(-c2ccccc2)c1-c1cc(OC)c2c(c1OC)OCO2`, the growth in the test on HCT-15 colon is 104%; in the test on HT29 colon, 91.5%; in the test on SNB-75 CNS, 70.9%; with SNB-19 CNS, 90.6%; in the test on PC-3 prostate, 98.3%; with SK-MEL-5 melanoma, 105%. Moreover, the growth in the test on UACC-62 melanoma was 90.8%; in the test with LOX IMVI melanoma, 98.5%; in the test on SK-MEL-28 melanoma it was 108%.

These data come from PubChem BioAssay (NCI).
